Measurements published in PubChem BioAssay AID1159580 (chemical genetic matrix, 2015).
In all, about 5,500 compounds went through this assay and about 2,000 (36%) were called active. Another 18% or so got no clear call; they are omitted. Cut-off read from the data, not from the text of the source: active = normalized growth mostly below about 0.91 (no sharp cut-off); inconclusive = no clear call, values can overlap the other calls; inactive = mostly above about 0.92. Some of the results follow.

Experiment: chemical genetic growth profiling, strain panel (AID 1159580);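 note: tested at 20 µM; growth read once vehicle control cultures reached saturation at 30 °C; 1 = growth at the plate median or of vehicle wells; lower values mean less growth of the strain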
Settings: S. cerevisiae deletion strains, growth OD

Measured: normalized growth

Nc1ccccc1SCc1c(Cl)cccc1Cl
active: locus YHR030C, strain SLT2, hits give low values 0.695 | locus YLR113W, strain HOG1, hits give low values 0.696
inactive: locus YAR019C, strain CDC15, hits give low values 0.949 | locus YBL105C, strain PKC1, hits give low values 0.947 | locus YBR135W, strain CKS1, hits give low values 0.957 | locus YBR136W, strain MEC1, hits give low values 0.945 | locus YBR160W, strain CDC28, hits give low values 0.953 | locus YDL017W, strain CDC7, hits give low values 0.952 | locus YDL028C, strain MPS1, hits give low values 0.947 | locus YDL101C, strain DUN1, hits give low values 0.953 | locus YDL108W, strain KIN28, hits give low values 0.954 | locus YDL132W, strain cdc53, hits give low values 0.94 | locus YDL214C, strain PRR2, hits give low values 0.889 | locus YDR052C, strain DBF4, hits give low values 0.962 | locus YDR054C, strain cdc34, hits give low values 0.943 | locus YDR226W, strain ADK1, hits give low values 0.969 | locus YDR477W, strain SNF1, hits give low values 0.859 | locus YER123W, strain YCK3, hits give low values 0.795 | locus YER133W, strain GLC7, hits give low values 0.821 | locus YFL009W, strain cdc4, hits give low values 0.946 | locus YFL029C, strain CAK1, hits give low values 0.949 | locus YFR003C, strain YPI1, hits give low values 0.944 | locus YFR019W, strain FAB1, hits give low values 0.841 | locus YFR028C, strain CDC14, hits give low values 0.948 | locus YGR040W, strain KSS1, hits give low values 0.853 | locus YGR052W, strain FMP48, hits give low values 0.787 | locus YGR092W, strain DBF2, hits give low values 0.775 | locus YHR079C, strain IRE1, hits give low values 0.843 | locus YHR082C, strain KSP1, hits give low values 0.835 | locus YHR205W, strain SCH9, hits give low values 0.68 | locus YIL147C, strain SLN1, hits give low values 0.952 | locus YJL095W, strain BCK1, hits give low values 0.617 | locus YJL128C, strain PBS2, hits give low values 0.914 | locus YJL157C, strain FAR1, hits give low values 0.885 | locus YJR016C, strain ILV3, hits give low values 0.956 | locus YJR066W, strain TOR1 (second series), hits give low values 0.813 | locus YJR066W, strain TOR1, hits give low values 0.767 | locus YKL048C, strain ELM1, hits give low values 0.939 | locus YKL067W, strain YNK1, hits give low values 0.87 | locus YKL101W, strain HSL1, hits give low values 0.87 | locus YKL193C, strain SDS22, hits give low values 0.952 | locus YKL203C, strain TOR2, hits give low values 0.907 | locus YLR133W, strain CKI1, hits give low values 0.91 | locus YLR403W, strain SFP1, hits give low values 0.795 | locus YML070W, strain DAK1, hits give low values 0.831 | locus YMR001C, strain CDC5, hits give low values 0.945 | locus YMR205C, strain PFK2 (second series), hits give low values 0.885 | locus YMR277W, strain FCP1, hits give low values 0.951 | locus YNL006W, strain LST8, hits give low values 0.959 | locus YNL020C, strain ARK1, hits give low values 0.891 | locus YNL161W, strain CBK1, hits give low values 0.955 | locus YNL183C, strain NPR1, hits give low values 0.79 | locus YNL207W, strain RIO2, hits give low values 0.948 | locus YNL222W, strain SSU72, hits give low values 0.951 | locus YNL307C, strain MCK1 (second series), hits give low values 0.825 | locus YOL078W, strain AVO1, hits give low values 0.943 | locus YOL136C, strain PFK27, hits give low values 0.853 | locus YOR061W, strain CKA2, hits give low values 0.843 | locus YOR119C, strain RIO1, hits give low values 0.905 | locus YOR231W, strain MKK1, hits give low values 0.751 | locus YOR329C, strain SCD5, hits give low values 0.95 | locus YPL031C, strain PHO85, hits give low values 0.841 | locus YPL153C, strain RAD53, hits give low values 0.85 | locus YPL204W, strain HRR25, hits give low values 0.857 | locus YPL209C, strain IPL1, hits give low values 0.949 | locus YPL256C, strain CLN2, hits give low values 0.917 | locus YPR025C, strain CCL1, hits give low values 0.95 | locus YPR106W, strain ISR1, hits give low values 0.95 | locus YPR111W, strain DBF20, hits give low values 0.935 | strain NNK1, hits give low values 0.944 | strain TSCII, hits give low values 0.952
